We go through 71 compounds from PubChem BioAssay AID488969 (Vanderbilt High Throughput Screening Facility, 2010).

Molecules are shown by their SMILES. Whole data set: some 110,000 compounds, median “z-score” near -0.1, cut for the highest 2% near 2. The list comes from a sample in which the highest values are over-represented; it also holds similar structures and randomly drawn compounds. The source made the active and inactive calls.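 The calls were made as follows: active = z-score in the third read window above 3 or below -3; inactive = the rest.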

The target of the experiment is Metabotropic glutamate receptor 8 (Rattus norvegicus) (UniProt P70579). Put plainly: rat mGluR8 modulators via GIRK flux, primary screen, cell-based, thallium flux, HTS (AID 488969). The conditions noted are these: HEK293 rat mGluR8, GIRK (G protein-gated inwardly rectifying potassium channel) thallium flux, FluoZin2; at 10 µM; stronger effect = higher value; submaximal glutamate (EC20) added with thallium.
Chain of Metabotropic glutamate receptor 8 (Rattus norvegicus) (P70579 whole entry, looked up): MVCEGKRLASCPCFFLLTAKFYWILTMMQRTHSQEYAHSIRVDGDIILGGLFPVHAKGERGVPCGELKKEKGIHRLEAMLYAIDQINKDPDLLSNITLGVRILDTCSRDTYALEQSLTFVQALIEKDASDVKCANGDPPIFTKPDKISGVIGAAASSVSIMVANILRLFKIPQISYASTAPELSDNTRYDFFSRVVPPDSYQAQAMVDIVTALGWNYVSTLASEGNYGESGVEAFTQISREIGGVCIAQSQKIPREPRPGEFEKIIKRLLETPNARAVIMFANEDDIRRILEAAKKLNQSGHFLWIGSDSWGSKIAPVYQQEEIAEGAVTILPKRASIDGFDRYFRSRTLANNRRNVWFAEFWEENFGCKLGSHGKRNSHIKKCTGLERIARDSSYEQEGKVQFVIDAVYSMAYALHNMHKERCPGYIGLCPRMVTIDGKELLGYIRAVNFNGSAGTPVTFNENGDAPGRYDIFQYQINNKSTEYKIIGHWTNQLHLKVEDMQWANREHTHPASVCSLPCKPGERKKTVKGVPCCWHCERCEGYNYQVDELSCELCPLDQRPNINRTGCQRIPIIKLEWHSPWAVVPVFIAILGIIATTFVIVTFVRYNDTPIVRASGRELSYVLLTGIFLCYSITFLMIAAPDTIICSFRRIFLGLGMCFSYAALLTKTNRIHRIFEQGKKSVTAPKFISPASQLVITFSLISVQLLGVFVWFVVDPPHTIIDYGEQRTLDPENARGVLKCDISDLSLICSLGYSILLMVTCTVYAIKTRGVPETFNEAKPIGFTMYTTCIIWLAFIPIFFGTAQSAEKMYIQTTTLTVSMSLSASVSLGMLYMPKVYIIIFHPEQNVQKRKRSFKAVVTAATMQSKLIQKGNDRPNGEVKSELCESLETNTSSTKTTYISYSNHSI
As to `CN(CC(O)COc1ccc(OCC(O)CN(C)C2CCCCC2)cc1)C1CCCCC1` (stereo unspecified), the z-score was 1.64.
Under `Cc1nnc(SCC(=O)Nc2ccc3c(c2)OCCO3)s1` stands 0.669; under `CC(C)(C)c1ccc(C(=O)NNC(=O)C(=O)N2CCCCC2)cc1`, 0.478; under `CN(Cc1ccccc1)C(=O)CN(C1CCCCC1)S(C)(=O)=O`, 0.423.
The compound `COC(=O)c1ccccc1NC(=O)C1CC(c2ccccc2O)=NO1` (stereo unspecified) registered a z-score of 2.57.
Compound `COC(=O)Cc1c(C)nc2nc(-c3ccccc3)[nH]n2c1=O` showed a z-score of -0.455.
In turn, `Cc1cc(C)c(C(=O)CSc2nnc(-c3cccnc3)n2C)c(C)c1` showed a z-score of 0.116.
The value for `CCOc1cc(-c2cc(-c3ccc(C)cc3)nc(N)c2C#N)ccc1O` was -0.244.
Under `O=C(CSc1nc2ccccc2n1CCc1ccccc1)NC1CCS(=O)(=O)C1` (stereo unspecified) stands 2.39.
`CN(CC(=O)NCCN1CCN(c2ccccc2)CC1)S(=O)(=O)c1ccc2c(c1)CCC(=O)N2` yielded a z-score of 0.291.
The value for `CN1CCN(C(=S)Nc2cccc(C(F)(F)F)c2)CC1` was -0.213; that for `CCn1c(-c2cc(-c3ccc(OC(C)C)cc3)nc3ccccc23)n[nH]c1=S` was 1.25; that for `Cc1c(C(=O)NC(=S)Nc2ccccc2N2CCCC2)cccc1[N+](=O)[O-]` was 3.83 (active).
Under `C/C(=N\NC(=O)c1ccco1)c1cc2ccccc2o1` stands 0.664.
In turn, `COc1ccc(/C=N/n2c(=S)n(C)c3ccccc32)cc1OC` had a z-score of 0.103.
For the compound `CNc1oc(-c2ccco2)nc1C#N`, the z-score is 0.498.
The compound `COc1ccc(C(=O)c2cn[nH]c2-c2cc(Cl)ccc2O)cc1` yielded a z-score of -0.207.
As to `CCN(CC)S(=O)(=O)c1cccc(NC(=O)COc2ccc(C#N)cc2OC)c1`, the z-score is -0.191.
`CCOc1c2ccc(C(=O)NCc3ccc4c(c3)OCO4)cc2nn1CCOC`: the z-score was -0.276.
With `CCCCn1c(SCC(=O)N2CCC(C)CC2)nc2ccsc2c1=O`, the z-score came to -1.86.
For the compound `CCOC(=O)c1c(-c2ccc(C)o2)csc1NC(=S)NC(=O)c1ccccc1Br`, the z-score is 0.406.
The compound `O=C(CCC(=O)Nc1ccccc1Cl)N/N=C/c1ccccc1` had a z-score of -0.0425.
In turn, `CSc1nc(N(C)C)nc(N2CC(=O)N(CCNS(=O)(=O)c3ccc(C)cc3)C2=N)n1` came in with a z-score of -0.172.
The value for `CCOC(=O)C1=C(c2ccccc2)OC(N)=C(C#N)C1c1cccs1` (stereo unspecified) was 0.288; that for `CCC(NC(=O)NC1=NCCS1)(C(F)(F)F)C(F)(F)F` was 0.399; that for `O=C1CC(N2CCN(c3nc4ccccc4s3)CC2)C(=O)N1c1ccc(F)cc1` (stereo unspecified) was 7.65 (active).
In turn, `CCCCn1c(SCC(=O)OCC)nc2c1c(=O)[nH]c(=O)n2C` gave a z-score of -0.555.
`O=C(CCN1C(=O)COc2ccccc21)N1CCN(c2ccccn2)CC1`: the z-score came to 0.258.
Under `O=C(Nc1nc(=S)ss1)c1ccc(Cl)cc1Cl` stands 4.46 (active).
Under `COc1ccc(C2C3=C(CC(C)(C)CC3=O)Oc3ncn(CCO)c(=N)c32)cc1OC` (stereo unspecified) stands 0.234; under `Cc1ccc(OCC(=O)N2CCc3ccccc32)cc1`, -0.113.
Under `O=C(N1CCOCC1)N1CCN(C(=O)N(c2ccccc2)c2ccccc2)CC1` stands -0.217; under `Cc1noc(C)c1S(=O)(=O)N1CCC(C(=O)N(C)Cc2ccccc2)CC1`, -0.182; under `COc1ccc(Cc2nnc(SCc3c(C)noc3C)n2C2CCCCC2)cc1OC`, 0.045.
`Cc1ccc2oc(-c3cccc(NC(=S)NC(=O)/C=C/c4ccco4)c3)nc2c1`: the z-score is -0.494.
The value for `OCCNc1ncnc2c1c(-c1ccccc1)c(-c1ccccc1)n2Cc1ccco1` was -0.463.
Regarding `O=C(CSc1nc2ccccc2n1CC(=O)N1CCCC1)Nc1nccs1`, the z-score was determined as 0.452.
The value for `O=C(NC(=S)NCc1ccc(-c2nc3ccccc3s2)cc1)c1ccco1` was 2.52.
The value for `CCn1c(SCC(=O)Nc2ccc(C)cc2)nc2nc3c(cc2c1=O)CCCC3` was 0.307.
With `O=C(CNC(=S)NC(=O)c1ccco1)c1ccccc1`, the z-score was 6.42 (active).
Regarding `C/C(N)=C(/C#N)C(=O)CSc1nnnn1-c1ccc(C)cc1`, the z-score was 0.331.
The value for `CCOc1ccc(C(C)=O)cc1N1C(=O)C2C3C=CC(O3)C2C1=O` (stereo unspecified) was -0.01; that for `CC(C(=O)N1c2ccccc2CCc2ccccc21)n1nnc(-c2ccc(N(C)C)cc2)n1` (stereo unspecified) was 0.255.
The value for `CCCN(CC1CC1)C(=S)Nc1ccc(Oc2ccccc2)cc1` was 3.7 (active); that for `Cc1ccc(C2CC(=O)c3cnc(NC(=O)c4ccco4)nc3C2)cc1` (stereo unspecified) was -0.398.
On to `O=C(CCc1nc(-c2ccc(Cl)cc2)no1)OCc1ccc(Br)cc1`, for which the z-score was found to be -0.0119.
Under `Cc1ccc(-c2cc(C(=O)N/N=C/C=C/c3ccco3)c3ccccc3n2)cc1C` stands 2.64; under `O=C(Nc1ccc(O)c(-c2nc3ccccc3o2)c1)C1(c2ccc(Br)cc2)CCCC1`, -0.297; under `Cc1nc2nc(-c3ccco3)[nH]n2c(=O)c1Cc1ccccc1`, -1.16.
As for `NNc1nnc(-c2ccccc2)c(-c2ccccc2)n1`, the z-score is -0.209.
The value for `COc1ccc(-c2cc(C(F)(F)F)c(C#N)c(SCC(=O)Nc3nc(C)co3)n2)cc1` was -0.185; that for `CCCCC(=O)Nc1ccc(NC(=O)C2CC2)nc1` was 0.252; that for `Cc1nc(C)c(C(=O)Nc2ccc(Oc3ccccc3)cc2)o1` was 6.45 (active).
In turn, `O=C(CN1C(=O)c2ccccc2C1=O)N1CCN(c2nnc(-c3ccccc3)c3ccccc23)CC1` gave a z-score of 0.179.
The value for `CSc1nc(Sc2ccc(Cl)cc2)c2ccccc2n1` was 0.0499; that for `O=C(NC(=S)Nc1ccccc1N1CCCC1)c1ccc(-c2cccc([N+](=O)[O-])c2)o1` was 5.71 (active).
`CC(NC(=O)C1CCN(S(=O)(=O)c2cc([N+](=O)[O-])ccc2Cl)CC1)c1ccccc1` (stereo unspecified): the z-score is -0.238.
Compound `Cc1c(C(=O)NN)nc2ccccn12` had a z-score of -0.145.
`CC1(C)CC(c2nc(-c3ccc(Br)cc3)cs2)CCS1` (stereo unspecified) came in with a z-score of 2.26.
Under `CCCc1nc(SCC(=O)c2ccccc2)c2c(=O)n(C)c(=O)n(C)c2n1` stands 0.819; under `COc1cc(O)oc1C=Nc1ccc(Cl)cc1`, -0.289.
In turn, `OC(COc1ccc(OCc2ccccc2)cc1)CN1CCCCC1` (stereo unspecified) yielded a z-score of 2.76.
The compound `CN1CCN(Cc2cc(Cl)c3cccnc3c2OC(=O)c2cccs2)CC1` yielded a z-score of 0.273.
The value for `CN1/C(=C\C(=S)NC(=O)c2ccccc2Cl)C(C)(C)c2ccccc21` was 0.0507.
In the case of `CN(C(=O)CSc1nc2ccccc2n1CCc1ccccc1)C1CCS(=O)(=O)C1` (stereo unspecified), the z-score was 0.483.
The value for `CC(C)OC(=O)/C(=C\C=C\c1ccccc1)NC(=O)c1ccccc1` was -0.143.
The value for `COc1ccc(C(=O)N2C(=S)NC(=O)/C2=C\c2ccc(C)cc2)cc1` was 2.75; that for `CNC(=S)N/N=C(\C)c1ccc(Cl)s1` was 3.13 (active); that for `COc1cc(-n2c(=O)c3ccccc3n(Cc3ccccc3)c2=O)cc(OC)c1OC` was -0.047.
Under `Cc1ccc(C(C#N)c2ccc3c(C(F)(F)F)cc(C(F)(F)F)nc3n2)cc1` (stereo unspecified) stands 1.26; under `CCC(=O)Nc1cc2nn(-c3ccccc3)nc2cc1Cl`, 0.0874.
